VACV mCherry inh – qHTS for Stage-Specific Inhibitors of Vaccinia Orthopoxvirus: mCherry Reporter Primary qHTS | Potency, µM (highest dose often 36.5 µM), hits mostly inhibitors | 310,000 tested, 0.63% active | Vaccinia virus mCherry reporter infection, fluorescence; calls by dose curve; tested in A549 cells; further: nearly all actives have a fitted effect of over 35% in size
HCV inhibitor – qHTS Assay for Inhibitors of Hepatitis C Virus (HCV). AID 651820, 2012. 340,000 tested, 3.4% active. Potency, µM (top dose mostly 41.8 µM), hits mostly inhibitors. Huh7.5.1 HCVcc-Cre infection, luciferase reporter, 44 h; active means well fitted inhibition curve with a large enough effect; inconclusive means small, poorly fitted or top-dose-only effect, or another doubt; inactive means no such curve, though single readings can be large or run the other way
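After 44 h co-culture of compound, cells and HCVcc-Cre (~0.5 moi), substrate is added for 15 min at room temperature and luciferase measured over 15 sec. Cells were seeded at 1,000/well and pre-cultured 4 h.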
LASV entry inh – qHTS for Inhibitors of binding or entry into cells for Lassa Virus; Lassa virus pseudotype entry inhibition, cell reporter; Potency, µM (series often up to 37.9 µM), usual class: inhibitors; 300,000 tested, 1.2% active; calls by dose curve; tested in HEK293 cells; further: nearly all actives have a fitted effect of over 50% in size
HCMV antiviral – qHTS Assay for inhibitors of the human cytomegalovirus (HCMV) | HFF cells, HCMV-luciferase reporter, 72 h; hits give low values | activity change, negative = inhibition, % at 57.5 µM | 410,000 tested, 4.5% active | AID 1259415, 2018; in the data active means activity change below about -60%; inconclusive means no clear call, values can overlap the other calls; inactive means above about -39%
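Human foreskin fibroblasts infected with luciferase-reporter HCMV at MOI 1 PFU/cell, compounds at two doses. Luciferase measured 72 h post infection; normalized to buffer-only basal and Salinomycin (10uM) controls.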
VACV Venus inh – qHTS for Stage-Specific Inhibitors of Vaccinia Orthopoxvirus: Venus Reporter Primary qHTS. Vaccinia virus Venus reporter expression, fluorescence. Potency, µM (doses to about 36.5 µM), hits mostly inhibitors. 330,000 tested, 0.46% active. AID 720580, 2013; calls by dose curve; tested in A549 cells; further: nearly all actives have a fitted effect of over 30% in size
MARV entry inh – qHTS for inhibitors of binding or entry into cells for Marburg Virus; 300,000 tested, 1.8% active; Potency, µM (top dose mostly 37.8 µM), hits mostly inhibitors; Marburg virus pseudotyped entry inhibition, cell reporter; calls by dose curve; tested in HEK293 cells
A number is an active result; [ ] = remark or other dose. Compounds with a hit are over-represented: about 7.8% of the library has one in this group of screens.

O=c1ccc2cc(S(=O)(=O)NCc3ccc(Cl)cc3)ccc2[nH]1 was read as VACV mCherry inh inactive, LASV entry inh inactive, HCMV antiviral inactive and VACV Venus inh inactive.
Screening NC(=S)NN=C1CSSC1 returned VACV mCherry inh inactive and VACV Venus inh inactive.
COc1cc2nc(NC(=O)c3ccc(S(=O)(=O)N4CCc5ccccc54)cc3)sc2cc1OC was read as VACV mCherry inh inactive, LASV entry inh inactive, HCMV antiviral -72 and VACV Venus inh inactive.
`Cc1[nH]c2ccccc2c1/C=N/Nc1nc2ccccc2[nH]1` gave VACV mCherry inh inconclusive, HCV inhibitor inconclusive, LASV entry inh inconclusive, HCMV antiviral -98, VACV Venus inh inactive[7.34 µM] and MARV entry inh inconclusive.
`Cc1ccc(Nc2cc(C(=O)NCc3cccs3)c3ccccc3n2)c(C)c1` gave VACV mCherry inh inactive, LASV entry inh inactive, HCMV antiviral inactive, VACV Venus inh inactive and MARV entry inh inactive.
`COC(=O)C1=C(C)N=C2SC(C)C(=O)N2C1c1cccs1` (stereo not given) gave VACV mCherry inh inactive, HCV inhibitor inactive, LASV entry inh inactive, HCMV antiviral inactive, VACV Venus inh inactive and MARV entry inh inactive.
Screening CN[C@H]1CCc2cc(OC)c(OC)c(OC)c2-c2ccc(OC)c(=O)cc21 returned VACV mCherry inh inconclusive, HCV inhibitor inactive, HCMV antiviral -95.0 and VACV Venus inh inconclusive.
Screening O=C(Nc1cccc(NC(=O)c2ccco2)c1)c1ccccc1 returned VACV mCherry inh inactive, HCV inhibitor inconclusive, LASV entry inh inactive, HCMV antiviral inactive, VACV Venus inh inactive and MARV entry inh inactive.
CN(C)c1ccc(-c2nc(-c3cccs3)c(-c3cccs3)[nH]2)cc1 was read as VACV mCherry inh inactive, LASV entry inh inconclusive, HCMV antiviral inactive, VACV Venus inh inactive and MARV entry inh inactive.
`CN(C(=O)c1ccco1)c1nc2c(s1)CCCC2` gave VACV mCherry inh inactive, HCV inhibitor inactive, LASV entry inh 6.31µM, HCMV antiviral inactive, VACV Venus inh inactive and MARV entry inh inconclusive.
Screening O=C(NCCc1nc2ccccc2n1Cc1ccc(Cl)cc1Cl)c1ccco1 returned VACV mCherry inh inactive, LASV entry inh inconclusive, HCMV antiviral inactive, VACV Venus inh inactive and MARV entry inh inconclusive.
`Cc1ccc2nc(NC(=O)COC(=O)c3ccccn3)sc2c1` gave VACV mCherry inh inactive, HCV inhibitor inactive, LASV entry inh inconclusive, HCMV antiviral inactive, VACV Venus inh inactive and MARV entry inh inactive.
For CC(C)(C)c1ccc(S(=O)(=O)/N=C2\C=C(NS(=O)(=O)c3ccccc3)C(=O)c3ccccc32)cc1 the results were VACV mCherry inh inactive, HCV inhibitor inactive, LASV entry inh inconclusive, HCMV antiviral inactive, VACV Venus inh inactive and MARV entry inh inactive.
C#Cc1cccc(Nc2nc(NCc3ccccc3OC)nc3ccsc23)c1 was read as VACV mCherry inh inconclusive, HCMV antiviral -79.1 and VACV Venus inh inconclusive.
Screening CC(/C=C1\SC(=O)N(CCCC(=O)O)C1=O)=C\c1ccccc1 returned VACV mCherry inh inactive, HCV inhibitor inactive, LASV entry inh 0.79µM, HCMV antiviral -89, VACV Venus inh inactive and MARV entry inh 0.5µM.
Screening CCOc1ccc(S(=O)(=O)N2c3ccccc3CC2C)cc1 (stereo not given) returned HCV inhibitor 8.91µM, LASV entry inh inconclusive, HCMV antiviral inactive and MARV entry inh inconclusive.
Screening Cc1cccc(N2CCN(C(=O)COc3cc(=O)n(C)c4ccccc34)CC2)c1C returned HCV inhibitor inconclusive, LASV entry inh inconclusive, HCMV antiviral inactive and MARV entry inh inactive.
O=C1/C(=C/c2cccs2)SC(=S)N1CCCC(=O)N(CCO)c1ccccc1 was read as VACV mCherry inh inactive, HCV inhibitor inactive, LASV entry inh inconclusive, HCMV antiviral -97.6, VACV Venus inh inactive and MARV entry inh inactive.
`Cc1cc(C)cc(-n2c(C)cc(/C=N/NC(=O)c3cccc([N+](=O)[O-])c3C)c2C)c1` gave HCV inhibitor 3.98µM, LASV entry inh inconclusive, HCMV antiviral inactive, VACV Venus inh inconclusive and MARV entry inh inconclusive.
Screening COc1ccc(C(CNC(=O)c2cc(S(=O)(=O)N3CCN(c4ccccc4)CC3)ccc2Cl)N(C)C)cc1 (stereo not given) returned HCV inhibitor 16µM and HCMV antiviral inactive.
For COC(=O)[C@]12CCCCC=C1N(Cc1ccc(Cl)cc1Cl)C(=O)[C@H](CC(=O)NCc1ccc(OC)c(OC)c1)C2 the results were VACV mCherry inh inactive, HCMV antiviral -70 and VACV Venus inh inactive.
For N#CC(=C(O)COC(=O)CCC1CCCCC1)c1nc2ccccc2[nH]1 the results were VACV mCherry inh inactive, HCV inhibitor inactive, LASV entry inh inactive, HCMV antiviral inactive, VACV Venus inh inactive and MARV entry inh inactive.
`CC(OC(=O)c1cc(Br)ccc1O)C(=O)NC1(C#N)CCCCC1` (stereo not given) gave VACV mCherry inh inactive, HCV inhibitor inconclusive, LASV entry inh inactive, HCMV antiviral inactive, VACV Venus inh inactive and MARV entry inh inactive.
COc1ccc(-n2c(C)nc3cc(C(=O)NC4CCCCCC4)ccc32)cc1 was read as VACV mCherry inh inactive, LASV entry inh inactive, HCMV antiviral inactive and VACV Venus inh inactive.
`C=Cc1ccc(Cn2c(=O)cc(C)c3c(C)nn(C)c32)cc1` gave VACV mCherry inh inactive, LASV entry inh inconclusive, HCMV antiviral inactive and VACV Venus inh inactive.
`COC(=O)c1c(OCc2cccnc2)cc(=O)n2c1CCN(C(=O)c1cccc(N(C)C)c1)CC2` gave VACV mCherry inh inactive and VACV Venus inh inactive.
c1ccc2c(c1)nc(N1CCCCCC1)c1ccccc12 was read as VACV mCherry inh inactive, HCV inhibitor inactive, LASV entry inh inconclusive, HCMV antiviral inactive, VACV Venus inh inactive and MARV entry inh inconclusive.
COc1ccc(OC)c(Nc2ccc(Nc3cc(OC)ccc3OC)nn2)c1 was read as VACV mCherry inh inactive, HCV inhibitor inconclusive, LASV entry inh inactive, HCMV antiviral -86, VACV Venus inh inactive and MARV entry inh inconclusive.
COCCNC(=S)N1CCC(C(=O)c2ccc(Cl)cc2)CC1 was read as VACV mCherry inh inactive, HCMV antiviral inactive and VACV Venus inh inactive.
Screening O=C(O)c1ccccc1C(=O)Nc1cccc([N+](=O)[O-])c1 returned VACV mCherry inh inactive, HCV inhibitor inactive, HCMV antiviral inactive and VACV Venus inh inactive.
CN1CCN(S(=O)(=O)c2ccc(NC(=O)C(C)(C)C)cc2)CC1 was read as HCV inhibitor inactive, LASV entry inh inactive, HCMV antiviral -108 and MARV entry inh inactive.

Screening data (PubChem BioAssay)
